# Assay outcomes (PubChem)
# HT1080 IDH1KD tx: kills HT-1080 cells with IDH1 knockdown | hit rate 2% among 360,000 | Potency, µM (doses to about 46.1 µM), without a hit: at the top dose activity, negative = toxicity, most hits filed as cytotoxic | AID 686971 | HT-1080 IDH1 knockdown viability, ATP luminescence, 48 h;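 further: 0% = DMSO wells and -100% = cell-free medium wells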
#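 Cytotoxicity counter-line: IDH1KD HT-1080, 48 h, CellTiter-Glo. Curves classed by r2, magnitude and activity.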
# HT1080NT lethal: kills 2HG-producing HT-1080-NT fibrosarcoma cells; HT-1080-NT fibrosarcoma viability, CellTiter-Glo ATP luminescence, 48 h; Potency, µM (series often up to 46.1 µM), for inactives: at the highest dose activity, negative = less viability, most hits filed as cytotoxic; hit rate 1.6% among 360,000; AID 686970;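 further: NT is the 2HG producing partner of a matched IDH1 knockdown line; 0% = DMSO-treated cells and -100% = media-only wells without cells; nearly all actives have a fitted effect of over 55% in size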
#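 Luminescent CellTiter-Glo readout after 48 hours of compound exposure at 37 degrees C defined viability of HT-1080-NT cells. Activity was normalized to DMSO wells and cell-free media wells; concentration-response curves were fitted and assigned curve classes.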
# ATXN2 expr inh: inhibitors of ATXN2 expression; HEK-293 ATXN2-luciferase reporter, luminescence, 24 h; AID 1745845; Potency, µM (highest dose often 57 µM), for the others: at the highest dose activity change, negative = inhibition, actives largely listed as inhibitors; hit rate 0.72% among 360,000; further: on the % scale 0 is the no-effect control and ±100 the full control effect; nearly all actives have a fitted effect of over 55% in size
#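 qHTS (up to 57 uM final) was run with 24 h compound exposure of reporter cells at 37 °C. Each well was multiplexed: SteadyGlo luminescence measured ATXN2-luciferase expression after a fluorogenic Gly-Phe-AFC viability readout (25 uM final).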
# S2 tox: viability counter-screen for ATXN expression inhibitors; S2 cells (HEK-293 line with an ATXN2-luciferase reporter) viability, CellTiter-Fluor protease fluorescence, 24 h; Potency, µM (series often up to 56.7 µM), most hits filed as cytotoxic; AID 651635; hit rate 0.49% among 400,000; further: nearly all actives have a fitted effect of over 40% in size
# KB-3-1 tox: kills parental KB-3-1 adenocarcinoma cells; Potency, µM (highest dose often 46.1 µM), most hits filed as cytotoxic; KB-3-1 viability, CellTiter-Glo ATP luminescence, 72 h; hit rate 1.4% among 400,000; further: on the % scale 0 is the no-effect control and ±100 the full control effect; nearly all actives have a fitted effect of over 60% in size
#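 Multi-concentration cytotoxicity screen in KB-3-1 cells grown in DMEM lacking phenol red with 10% FBS. After 72 h at 37 °C with compound, ATP-dependent luminescence was recorded.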
# KB-V1 cytotox: KB-V1 MDR subline cytotoxicity; KB-V1 MDR cells viability, CellTiter-Glo, 72 h; Potency, µM (series often up to 46.1 µM), usual class: cytotoxic; hit rate 3.4% among 400,000; AID 1347076; further: on the % scale 0 is the no-effect control and ±100 the full control effect; nearly all actives have a fitted effect of over 60% in size
#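 Following 72 h at 37 degrees C with compound, KB-V1 cell viability was read by CellTiter-Glo luminescence, medium being phenol-red-free DMEM plus 10% FBS; concentration-response parameters came from normalized, curve-fitted qHTS data.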
# * marks the source's active call; other numbers are inactive results; i = inactive; u = inconclusive; x = not tested or not shown; [ ] = another dose, or the depositor's remark. Rows were chosen to be rich in hits. Some 6.2% of all compounds tested hit in one or more screens of this group. The call rests on the fitted dose curve; in most records, active means well fitted curve in the direction sought with a large enough effect; inconclusive means small, poorly fitted or top-dose-only effect, or another doubt; inactive means no such curve, though single readings can be large; an effect the other way counts as inactive or inconclusive. Potency means the concentration at half of the fitted maximal effect.
SMILES,HT1080 IDH1KD tx,HT1080NT lethal,ATXN2 expr inh,S2 tox,KB-3-1 tox,KB-V1 cytotox
COc1ccc(-n2nnnc2SCC(=O)c2cccc(OC)c2)cc1,-3%[9.24 µM],22µM*,0%,i,i,i
CC1=C(C(=O)Nc2cccnc2)C(c2ccc(C)cc2)n2nc(SCc3ccccc3F)nc2N1 (stereo unspecified),x,x,-10%,i,i,i
Cc1cc2n(n1)CCC(=O)N2Cc1ccc(C(=O)Nc2ccc(Br)c(C)c2)cc1,x,x,-22%,i,u,i
COc1cccc(CNc2nc3cc(-c4ccccc4C)sc3c(=O)n2C)c1OC,u,u,u,u,u,i
COc1cc2cnc(-c3ccccc3)c(-c3ccc(C#N)cc3)c2cc1OC,9%,0%,u,u,13µM*,i
COC(=O)c1ccc(COc2cccc3c2CCN(Cc2ccccc2)C3=O)o1,-15%,-10%,-16%,i,i,u
CC[C@H]1OC(=O)[C@H](C)[C@@H](O[C@H]2C[C@@](C)(OC)[C@@H](O)[C@H](C)O2)[C@H](C)[C@@H](O[C@@H]2O[C@H](C)C[C@H](N(C)C)[C@H]2O)[C@](C)(O)C[C@@H](C)/C(=N\OCOCCOC)[C@H](C)[C@@H](O)[C@]1(C)O,x,x,x,i,x,x
CCOc1ccccc1CNC(=O)c1cccn1-c1nnc(N2CCCCC2)s1,x,x,x,x,i,u
Nc1ccc(C(=O)OCC(=O)Nc2ccc3c(c2)OCO3)cc1[N+](=O)[O-],9%,-2%,1%,i,i,i
O=C(NC1CCCC1)C(c1ccncc1)N(Cc1ccco1)C(=O)c1ccc(-c2ccccc2)[nH]1 (stereo unspecified),15µM*,u,-3%,i,u,21µM*
Clc1ccc(CSc2cnnc3ccccc23)cc1Cl,-13%,-12%,7%,i,i,i
COC(=O)[C@@]12C[C@@H](CC(=O)NCCc3ccccc3OC)C(=O)N(Cc3ccccc3)C1=CCC(C)(C)C2,u,u,x,x,i,12µM*
Cc1ccc(S(=O)(=O)N2CCCCC2CCNC(=O)C(=O)NCCc2ccco2)cc1 (stereo unspecified),18µM*,10µM*,-18%,i,5.2µM*,6.5µM*
C[C@@H]1CN([C@@H](C)CO)C(=O)CCCn2nncc2CO[C@H]1CN(C)S(=O)(=O)c1ccccc1C#N,-3%,16%,4%,i,i,i
CN(C)CCN(Cc1ccccc1)C(c1ccnc2ccccc12)c1nnnn1-c1ccc2c(c1)OCCO2 (stereo unspecified),5%,-18%,-12%,i,i,u
COC(=O)c1cnn2c(C)c(Cc3c(C)cc(C)cc3C)c(C)nc12,x,x,-3%,i,i,i
COc1ccc(C(O)(CC(C)C)C(CN2CCOCC2)c2ccccc2)cc1 (stereo unspecified),-7%,-5%,-5%,i,i,i
CC(/C=N/n1cnnc1)=C\c1ccccc1,16%,12%,-28%,i,5.2µM*,1.8µM*
O=C(Nc1nnc(SCc2ccc(F)cc2)s1)C1CC(=O)N(Cc2ccccc2)C1 (stereo unspecified),22%,4%,-24%,u,i,21µM*
Cc1cc(C)nc(N/N=C/C2=C(N3CCOCC3)C(=C/c3ccccc3)/CC2)n1,-5%,-2%,-28%,i,u,2.3µM*
Cc1ccc(NC(=O)c2cc(S(=O)(=O)NCCc3ccccc3)ccc2F)cc1Cl,16µM*,16µM*,-10%,i,i,i
CC1(C(=O)NCC2CC2)Cc2c(-c3cccc(C(F)(F)F)c3)ccnc2O1 (stereo unspecified),21µM*,u,-31%,i,u,u
Cc1csc(CN(C)C(=O)c2sc3ncnc(NCC4CCCO4)c3c2C)n1 (stereo unspecified),x,x,x,i,x,x
COc1ccc(-c2cc(-c3ccc(F)cc3)nc3c2COc2ccc(F)cc2-3)cc1,x,x,6%,i,i,u
O=C(COC(=O)c1ccc(Cl)nc1)Nc1nnc(-c2ccccc2)o1,20%,6%,6%,i,i,15µM*
SMILES,HT1080 IDH1KD tx,HT1080NT lethal,ATXN2 expr inh,S2 tox,KB-3-1 tox,KB-V1 cytotox
CNc1sc(C(=O)c2ccc(F)cc2)c(N)c1-c1nc2ccccc2s1,6.3µM*,11µM*,35%,i,i,i
COc1ccccc1C(=O)Nc1ccc2c(c1)OCCO2,-9%,-18%,56%,i,i,i
CC1C(=O)N(Cc2cn(Cc3ccco3)nn2)CCS(=O)(=O)N1Cc1ccc(-c2cccc(N(C)C)c2)cc1 (stereo unspecified),-13%,-12%,-15%,u,i,i
O=C(Nc1ccc(F)cc1)Nc1cc(OCC(F)(F)F)cc(OCC(F)(F)F)c1,8.2µM*,7.3µM*,11µM*,u,6.5µM*,u
COc1ccc2nc(C)cc(Nc3ccc(Cl)c(Cl)c3)c2c1,x,x,25µM*,22µM*,u,u
Cn1c(=O)c2c(nc(N3CCCCCC3)n2Cc2cccc3ccccc23)n(C)c1=O,-29%,-5%,-10%,i,18µM*,u
CCCCCCCCCn1c2c(c(=N)c3c1CCC3)CCCC2,4.6µM*,7.3µM*,u,u,u,i
COc1ccc(N=C2S/C(=C\c3cc(C)n(C)c3C)C(=O)N2CC(C)C)cc1,-9%,-5%,-22%,i,i,2.6µM*
CCc1ccc(NC(=S)/N=C(\N)Nc2nc(C)c3cc(CC)ccc3n2)cc1,10µM*,u,-25%,u,u,u
Cc1ccc(NC(=O)CCn2cccn2)cc1Cl,x,x,20%,i,i,i
O=C(O)c1ccc(N/N=C/c2ccc(OC(=O)c3cccc(Cl)c3)cc2)cc1,-5%,-1%,5µM*,i,i,i
CCC(CC)c1nn2c(=O)cc(COc3ccc(NC(=O)c4cccc(Cl)c4)cc3)nc2s1,x,x,13%,i,i,i
CCCn1c(NC(=O)c2ccc(C)cc2)nc2ccccc21,-10%,-5%,11%,i,u,u
O=C(O)c1ccccc1N(c1ccccc1)c1ccccc1,13%,13%,-5%,x,i,i
CCOC(=O)c1c(N2C(=O)C=CC2=O)sc(C)c1C,5µM*,4µM*,u,u,i,i
